SMILES strings stand for the structures. Records with an inconclusive call do not appear. Calls of active or inactive are those of the source. Calls follow the shape of the dose curve; as a rule, active = well fitted curve in either direction with a large enough effect (not every such curve was filed as active); inconclusive = small, poorly fitted or top-dose-only effect, or another doubt; inactive = flat fitted curve, though single readings scatter.
% is scaled to controls: 0 for no effect and ±100 for the full control effect.

The nature of the test: Stat Signaling Pathway (AID 446).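 Also: ME-180 cervical cancer cells given 40 pM IL-6 alongside compound; SIE-controlled beta-lactamase reporter measured as 460/530 nm FRET emission ratio.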 Particulars: ME-180 (cervical carcinoma) SIE beta-lactamase reporter, IL-6 stimulated, 5 h; at 17.2 µM (top of the series) unless noted. The procedure, abridged:
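IL-6/STAT signaling read in ME-180 cells via an SIE beta-lactamase reporter. Stimulus was 40 pM IL-6 (its AC50) for 5 hrs, so both activation and inhibition register.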
In the case of `COc1ccc(OC(=O)c2cc3ccccc3o2)cc1`, the activity, negative = inhibition is 10.1% (inactive).

Turning to `Cc1ccc(C)c(OCc2nnc(NC(=O)c3ccco3)s2)c1`, the activity, negative = inhibition was -9.58% (inactive).

`FC(F)(F)c1cccc(-n2cccc2/C=N/n2cnnc2)c1`: the activity, negative = inhibition is 10.7% (inactive).

Regarding `CC1(C)Cc2[nH]c(=S)c(C#N)cc2CO1`, the activity, negative = inhibition was 27.9% (inactive).

As to `Cc1cc(C)n(C(=O)CNC(=O)c2cccs2)n1`, the activity, negative = inhibition was 4.05% (inactive).

In the case of `CC1(C)CC(=O)C2=C(C1)N(CC1CCCO1)C(=O)C2(O)C(F)(F)F` (stereo not drawn), the activity, negative = inhibition was 5.45% (inactive).

`CCN(CC)CCCN1C(=O)C(=O)/C(=C(/O)c2ccccc2)C1c1ccccn1` (stereo not drawn): the activity, negative = inhibition was 3.59% (inactive).

Turning to `COCCCN1C(=O)C(O)=C(C(=O)c2ccco2)C1c1ccc(Br)cc1` (stereo not drawn), the activity, negative = inhibition was -8.56% (inactive).

As for `Cc1cc(C)c2nc(SCCC#N)nc(C)c2c1`, the activity, negative = inhibition is 6.57% (inactive).

In the case of `COC(=O)c1ccc(=O)n(Cc2ccco2)c1`, the activity, negative = inhibition was -2.94% (inactive).

For `COc1cccc(C(=O)N2CCN(Cc3ccccn3)CC2)c1OC`, the activity, negative = inhibition was 7.75% (inactive).

`CSc1nnc2n(C3CCCCC3)c(=O)c3c4c(sc3n12)CCCC4`: the activity, negative = inhibition is 14.1% (inactive).

Consider `Cc1cc(C)nc(CC(N)=O)n1`, for which the activity, negative = inhibition was -0.0254% (inactive).

In the case of `O=C(c1coc(=O)c(Br)c1)N1CCOCC1`, the activity, negative = inhibition was 1.69% (inactive).

For the molecule `CCC(=NC(CC)CO)C1=C(O)CC(C)(C)CC1=O` (stereo not drawn), the activity, negative = inhibition is 12.8% (inactive).

As to `O=C(O)C1CSCN1S(=O)(=O)c1cccc2nsnc12` (stereo not drawn), the activity, negative = inhibition was -1.2% (inactive).

`CCOC(=O)c1ccc(-n2c(=O)[nH]c3ccccc3c2=O)cc1`: the activity, negative = inhibition was 2.95% (inactive).

In the case of `Cc1nnc(SCC(=O)N2CCC(C(N)=O)CC2)s1`, the activity, negative = inhibition was 7.13% (inactive).
